Assay outcomes as filed in PubChem.
Shown is part of a subset that was picked to be rich in hits.
Pf Dd2 growth = inhibitors of Plasmodium falciparum Dd2 growth; 120,000 compounds, 4.3% hits; P. falciparum Dd2 growth, SYBR Green, 72 h; Potency, µM (highest dose often 28.9 µM), most hits filed as inhibitors; active means well fitted inhibition curve with a large enough effect; further: nearly all actives have a fitted effect of over 65% in size
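Readout: SYBR Green fluorescence, 485 nm excitation, 535 nm emission, after ~16 h lysis at 37C. Before that, Dd2-infected red cells (2.5% hematocrit) grew 72 h with compound, 29 uM top final concentration.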
Hits are given with their value; n = inactive; ! = not active in a repeat; [ ] = another dose, or the depositor's remark.

SMILES	Pf Dd2 growth
CC(C)N1C(=O)C2(CCCC2)C1C(=O)Nc1ccncc1 (stereo not given)	n
Cn1cc(-c2cc(=O)c3ccnc(Nc4ccc5[nH]ccc5c4)c3o2)cn1	7.1µM
COCCNC(=O)[C@@H]1CCC[C@@H](NC(=O)c2c(-c3ccccc3)noc2C)CN(C)C(=O)C1	n
CCCN(CCC)CCCNC(=O)C1CCN(S(=O)(=O)c2cccc3nsnc23)CC1	n
COc1ccc(-c2nc3scc(CCNC(=O)Cc4ccc(F)cc4)n3n2)cc1	n
COc1cccc2sc(=NC(=O)c3ccc(S(=O)(=O)N4CCCCC4)cc3)n(C)c12	n
COc1cc(NC(=O)Cn2c(=O)cc(C)c3c(C)nn(-c4ccc(C)cc4)c32)cc(OC)c1	n
c1coc(-c2ccnc3nc(C4CCC4)nn23)c1	n
COC(=O)c1nc(NC(=O)Cn2nc3c(cc2=O)CCCC3)sc1-c1ccccc1	n
O=C(c1cn(CCc2ccccc2)nn1)N1CCC(OCc2ccccn2)CC1	n
COc1ccc(NC(=O)c2nnn(CC(=O)Nc3c(C)cc(C)cc3C)c2N)cc1OC	n
O=C(c1ccc(Cl)nc1)N1CCC2(C1)C(=O)N(CCc1ccccc1)c1ccccc12 (stereo not given)	13µM!
COCCNC(=O)[C@H]1C[C@@H](O)[C@H](O)[C@@H]2N=C(Nc3cc(OC)cc(OC)c3)S[C@@H]21	n
COc1ccccc1CC(=O)N1CCCc2ncc(C(=O)Nc3ccc(OC)c(OC)c3)cc21	n
O=C1NC(=NC2CCCC2)C2(CCN(CC3CC3)CC2)N1c1cc(F)cc(F)c1	n
O=C(CCC1CCN(S(=O)(=O)c2ccccc2F)CC1)NC1CC1	n
COCCNC(=O)[C@H]1C[C@H](Oc2ccccc2)CN1S(=O)(=O)Cc1ccccc1	n
CCOc1ccccc1NC(=O)C[C@H]1NC(=O)c2ccccc2NC1=O	n
Cc1ccccc1OCC(O)Cn1c(=N)n(CCN2CCCCC2)c2ccccc21 (stereo not given)	2.8µM
CCc1ccc(S(=O)(=O)c2cn(C)c3cc(N4CCN(CC)CC4)c(F)cc3c2=O)cc1	n[5.79 µM]
Cc1ccc(S(=O)(=O)N2CCN(C3CCN(C)C3=O)CC2)cc1C (stereo not given)	n
O=C(c1ccncc1)N1C[C@@H]2C[C@H](C1)c1ccc(-c3cccc(C(F)(F)F)c3)c(=O)n1C2	n
Cc1ccc(C)c(N2CCN(C(=O)CCS(=O)(=O)c3cc(Br)cc4c3N(C(=O)C3CC3)CC4)CC2)c1	11µM
CC(C)c1ccc(NC(=O)c2cc(S(=O)(=O)NC3CCCCC3)ccc2F)cc1	7.94µM
O=C1CCN(S(=O)(=O)c2ccccc2)CCCN(C(=O)C2(c3ccccc3)CC2)CCN1	0.79µM
SMILES	Pf Dd2 growth
C[S+](=O)([O-])c1ccc(-c2ncc3c(n2)OCCN(c2ccccc2)C3=O)cc1	n
Cc1ccc(-n2c(SCC(N)=O)nc3c([nH]c4ccccc43)c2=O)cc1	n
Cc1ccc(/C=C/c2onc(C)c2S(=O)(=O)N2CCC(C(=O)Nc3ccc(OC(F)(F)F)cc3)CC2)cc1	n
CCc1cc(=O)n(CC(=O)N2CCN(c3ccccc3OC)CC2)c(-c2ccccc2)n1	n
COc1ccc(Nc2n[nH]c(C(O)c3cccc(C(F)(F)F)c3)n2)cn1 (stereo not given)	n
Cc1ccccc1NC1CCn2c(nc(C)c2C(=O)Nc2ccccc2)C1 (stereo not given)	n
COc1ccc(NC(=O)CSC2=Nc3ccccc3C3=NC(CCC(=O)NC4CCCCC4)C(=O)N23)cc1 (stereo not given)	n
Cc1cc(C)c(Cn2c(C(O)c3ccccc3)nc3ccccc32)c(C)c1 (stereo not given)	3.2µM
COc1ccc(CC(=O)N2CCC[C@H]2c2nc(-c3ccccc3Cl)no2)cc1OC	n
CCNc1ncnc2sc3c(c12)CCN(C(=O)CCOC)C3	n
Cc1ccc(N2CCN(S(=O)(=O)c3cc(Br)cc4c3N(C(=O)C3CC3)CC4)CC2C)cc1 (stereo not given)	n
CCOC(=O)c1c(NC(=O)CSc2nc(-c3ccccc3)cc(C(F)(F)F)n2)sc(C)c1C	n
Cc1ccccc1Cn1c(SCc2ccc(C(=O)NCc3cccs3)cc2)nc2ccncc21	10µM
COc1cccc(C(=O)Nc2cc3c(cc2C(=O)c2ccc(C)cc2)OCCO3)c1	n
COc1cccc(CN2CCC3(CC2)C(=O)NCN3Cc2ccc(Cl)cc2)c1	n
Cc1ccccc1C(=O)N1CCC2(C1)C(=O)N(CCc1ccccc1)c1ccccc12 (stereo not given)	n
CCOC(=O)C1(Cc2ccccc2)CCCN(S(=O)(=O)c2ccc(OC)c(OC)c2)C1 (stereo not given)	n
O=C(c1ccccn1)N1CCCC(c2nc(CCOCC3CC3)no2)C1 (stereo not given)	n
CCC(=O)N1CCC(Cc2ncc(C)n2C2CC2)C1 (stereo not given)	n
CCc1ccccc1NC(=O)c1cc(-c2ccc(Cl)s2)nc2ccccc12	n
CCc1ccc(CNC(=O)CSc2cc(=O)n(CC)c3ccccc23)cc1	n
CCO[C@H]1CN(C(=O)c2ccc(-n3ccnc3)cc2)C[C@@H]1O	n
CCOC(=O)c1sc(N2C(=O)c3oc4ccccc4c(=O)c3C2c2ccc(C(C)(C)C)cc2)nc1C (stereo not given)	n
O=C(NC1CCCCC1)C1CN(C(=O)c2cccc(F)c2)CC12CCOCC2 (stereo not given)	n
Cc1ccc2[nH]c3c(=O)n(CC(=O)NCc4ccco4)ncc3c2c1	n
SMILES	Pf Dd2 growth
COCCOC1CN(C2CCN(C(=O)c3cccc4[nH]ccc34)CC2)C12CCCCC2 (stereo not given)	n
Cc1cc(C)cc(NC(=O)CN2C(=O)CSc3ccc(S(=O)(=O)N4CCCC4)cc32)c1	n
O=C(CCC1CCCC1)Nc1ccc(-c2nnc3n2CCCC3)cc1	n
O=C1CC(c2cccc(Cl)c2Cl)c2cc3c(cc2N1)OCCO3 (stereo not given)	n
CC(=O)Nc1ccc(NCc2nnc3n2CCCCC3)cc1	n
O=C(C1CCCC1)N1CC2(CCCN2Cc2cccnc2)Cc2ccccc21 (stereo not given)	11µM
CCOc1ccc(-c2nonc2NC(=O)c2ccc(C)cc2)cc1OCC	2µM
CCOC(=O)C1CCN(C(=O)Cn2ncc3c4ccccc4n(Cc4ccccc4F)c3c2=O)CC1	n
COc1ccc(N2CCN(C(=O)c3ccc(C)c(NC(=O)c4nsc5ccccc45)c3)CC2)cc1	n[0.594 µM]
O=C1CCN(C(=O)c2cccnc2)CCCC(c2nc(-c3ccccc3)no2)CCN1 (stereo not given)	n
Cc1ccc(-n2nc(CO)c(C(=O)NC(C)CCCc3ccccc3)n2)cc1 (stereo not given)	n
COC(=O)c1c(NC(=O)CS(=O)(=O)c2ccc(C)cc2)sc2c1CCCC2	n
C#CCNC(=O)c1cc(-c2cccc(C(F)(F)F)c2)c2nncn2n1	14.1µM
Cc1ccc(CNC(=O)c2cc3cn(C(C)C)cc3s2)o1	n
Cc1ccc(C)c(NC(=O)N2CC(n3cc(COc4ccccc4)nn3)C2)c1	n
O=c1ccc(-c2ccc(Cl)cc2)c2n1C[C@H]1C[C@@H]2CN(S(=O)(=O)c2cccs2)C1	n
Oc1ccccc1-c1cc(C2=CCOCC2)c2cncn2c1	1.3µM
O=C(c1cc(-c2cccc(C(F)(F)F)c2)c2nncn2n1)N1CCCC1	n
COC1CCOC2(CCN(C(=O)COc3ccccc3)CC2)C1 (stereo not given)	n
Cc1ccc2nc(-c3ccccn3)c(Nc3ccccc3C)n2c1	8.9µM
